From PubChem
Sampled rows, rich in hits. Any-hit rate of the full collection: about 2.4%.
eIF4H FP inh: inhibitors of RNA binding by human eIF4H; Q15056; eIF4H fluorescence polarization binding assay; inhibition, % at 35 µM; 290,000 compounds, 0.94% hits; AID 2012;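 also: calls also rest on retests at 20 µM and on dose response follow-up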
PABP1 MLLE inh: inhibitors of microRNA-mediated deadenylation, human PABP1 MLLE binding | P11940 | GST-MLLE / FITC-PAM2 fluorescence polarization | inhibition, % at 20 µM | 360,000 compounds, 0.36% hits | AID 588489; in the data active = inhibition above about 35%, passing the limit was not always enough;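 also: plate controls were DMSO wells with GST-MLLE for no effect and wells lacking GST-MLLE protein for full effect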
PABP FP inh: PABP-poly(A) binding inhibition. P11940. PABP-poly(A) RNA binding, fluorescence polarization. inhibition, % at 35 µM. 290,000 compounds, 1% hits;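 also: calls also rest on retests at 20 µM and on dose response follow-up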
PERK inhibitor: human PERK inhibition, primary cell-based screen; Q9NZJ5; CHO PERK-DD fusion, SEAP luminescence translation reporter; inhibition, % at 5.6 µM; 220,000 compounds, 0.17% hits; AID 1416;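 active = inhibition above the mean inhibition of all tested compounds plus 3 SD, set separately per screening campaign, cut at about 2.9% in these data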;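 also: PERK kinase domain activated by AP20187 dimerizer at 100 nM; 0% = DMSO with dimerizer and 100% = rapamycin at 8.4 µM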
eIF4E 4G PPI: eIF4E/eIF4G interaction inhibition in translation initiation; 220,000 compounds, 0.37% hits; P63073+Q04637; inhibition, % at 21.7 µM; TR-FRET eIF4E-eIF4GI(517-606) binding, 2 h;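 active = inhibition above about 30%, limit read from the data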;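 also: 0% = full FRET control wells and 100% = background wells lacking eIF4GI fragment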
PfM18AAP inh: PfM18AAP enzyme inhibition; recombinant PfM18AAP, H-Glu-NHMec fluorogenic cleavage; inhibition, % at 7.35 µM; 290,000 compounds, 1.2% hits;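 active = inhibition above the campaign mean inhibition over all tested compounds plus 3 SD, cut at about 28% in these data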;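 also: 0% = plate median of test compound wells and 100% = 2 mM ZnCl2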
The depositor's hits bear a star; i = inactive; u = inconclusive; x = no result shown. Unless noted, no rule for the calls is given here.

SMILES	eIF4H FP inh	PABP1 MLLE inh	PABP FP inh	PERK inhibitor	eIF4E 4G PPI	PfM18AAP inh
O=C(Cn1cc(C(=S)N2CCOCC2)c2ccccc21)N1CCOCC1	-13.7	13.3	-13.4	0.3	0.5	-0.2
O=C(c1ccco1)N1CCN(CC(O)COc2ccc3oc4ccccc4c3c2)CC1 (stereo unspecified)	4.6	-2.6	2.7	-0.7	13.5	-1.5
Cc1ccc(S(=O)(=O)N(CC(=O)Nc2cccc(C)c2C)C(=O)N2CCN(C)CC2)cc1	x	0.8	x	x	x	x
COc1cc(OC)cc(C(=O)OCC(=O)Nc2nnc(-c3ccccc3)o2)c1	x	7.9	x	x	x	x
COc1cc(-c2nc3oc4ccccc4c(=O)c3c(=O)n2Cc2ccco2)cc(OC)c1OC	-8.8	-2.3	-9.4	-0.5	1.0	4.0
O=C1CC(c2ccccc2)Cc2nc3ncnn3cc21 (stereo unspecified)	-2.0	10.6	9.5	-0.5	-1.2	28.3*
Cc1ccccc1C(=O)NNC(=S)NC(=O)c1cccnc1	-1.5	16.7	8.0	0.2	-8.4	27.6
CC(=O)Nc1cccc(NC(=O)CSc2ncc(C(=O)Nc3ccccc3)c(=O)n2C)c1	x	42.0*	x	x	x	x
CC(=O)c1c(O)cc(=O)oc1-c1ccc(C)cc1	x	-10.9	x	x	x	x
O=C(NC(=S)Nc1ccccc1Cl)C1CC1	2.3	40.9*	7.2	x	x	-12.9
CC(Oc1ccc2ccc(=O)oc2c1)C(=O)NC(Cc1c[nH]c2ccc(O)cc12)C(=O)O (stereo unspecified)	86.8*	-13.8	45.4	x	x	5.5
COc1cccc2c(=O)n(CC(=O)Nc3ccc(F)cc3)ccc12	-10.5	0.3	-7.5	0.1	-0.2	5.1
CCOC(=O)C1=C(N)c2ccccc2CC1C(C)C (stereo unspecified)	-4.4	7.4	-6.8	-0.2	-1.7	-6.6
CC(C)(C)Cc1c(-c2ccc(F)cc2)nc2ccc(Cl)cn12	x	11.9	x	x	x	x
Cc1c(NC(=O)C(C)OC(=O)/C=C/c2ccco2)c(=O)n(-c2ccccc2)n1C (stereo unspecified)	77.5*	0.4	2.8*	-0.1	6.3	-1.2
COC(=O)c1cc(-c2ccc(Br)cc2)c2c(=O)n(C)c(=O)n(C)c2n1	-10.3	10.6	2.7	x	x	-5.0
Cn1c(Cc2c[nH]c3ccccc23)n[nH]c1=S	6.5*	-18.4	70.2	0.7	-2.5	25.2
CN(C)c1ccc2c(c1)OC(N)=C(C#N)C2c1cccc(F)c1 (stereo unspecified)	u	-41.5	u	-0.1	12.8	29.8*
O=C(Nc1cccc2ccccc12)c1cc2c(cc1Br)OCO2	-12.9	-1.2	-6.1	-0.9	3.4	4.8
CC(C)N(C(C)C)S(=O)(=O)c1ccc(NC(=O)c2cnccn2)cc1	-3.7	-0.5	-7.9	x	x	-11.4
Cc1ccc(S(=O)(=O)Nc2nc3ccccc3nc2Nc2cccc(S(=O)(=O)N3CCCC3)c2)cc1	u	44.9*	u	-0.9	4.0	-19.7
O=S(=O)(c1ccc(NC(=S)NC2CCCC2)cc1)N1CCCC1	-3.0	-5.8	16.8	0.7	-3.3	-1.0
C=CCc1cccc2cc(C(=O)Nc3ccccc3C(=O)O)c(=O)oc12	20.0	36.8	-14.0	1.6	5.0	-0.1
O=C1N=C(N2C=CC(=C3C=CNC=C3)C=C2)/C(=C/N=NC(=O)c2ccccc2O)S1	x	48.3*	x	x	x	28.9*
Cc1ccc(N2C(=O)CC(SCC(=O)Nc3ccc(S(N)(=O)=O)cc3)C2=O)cc1 (stereo unspecified)	1.4	42.4*	-15.8	-0.8	-3.0	-2.2
SMILES	eIF4H FP inh	PABP1 MLLE inh	PABP FP inh	PERK inhibitor	eIF4E 4G PPI	PfM18AAP inh
COc1cc(C(=O)OCC(=O)Nc2cc(S(=O)(=O)N3CCOCC3)ccc2C)ccc1OCC(C)C	x	-31.8	x	x	x	x
CSc1ccc(C(c2c(C(=O)O)[nH]c3ccccc23)c2c(C(=O)O)[nH]c3ccccc23)cc1	53.4*	-5.2	22.7	x	x	-0.9
CC1(OC(=O)CCc2ccccc2)C(=O)C=C2C=C(c3ccc(C#N)cc3)N(C3CCCC3)C=C2C1=O (stereo unspecified)	59.0	34.1	36.3*	x	-4.8	x
COc1ccc(C(=O)NCCc2c[nH]c3ccccc23)cc1[N+](=O)[O-]	-10.5	5.2	-15.6	x	x	-8.0
Cc1ccsc1/C=N/NC(=O)c1ccc2nc[nH]c2c1	-7.7	11.8	-6.2	2.8	2.5	3.8
COc1ccc(/C=N/c2c(-c3ccco3)nc3ccccn23)cc1OC	u	47.3*	u	1.7	4.7	11.6
O=C(CCCc1ccccc1)Nc1ccccn1	0.8	3.0	52.3*	1.3	2.1	-2.5
O=C(Nc1ccccc1)Nc1cccc(Cl)c1	-9.5	5.8	-1.3	0.0	-4.2	11.6
Fc1cccc(NC(=S)Nc2cccnc2)c1	-0.2	42.5*	-7.3	0.8	0.3	0.5
